NSD2 inh = NSD2 (human) methyltransferase inhibition. NSD2 peptide methylation, AlphaScreen, 120 min. O96028. 310,000 compounds, 0.54% hits. inhibition, % at 12.5 µM. AID 743445; in the data active = inhibition above about 50%
RAD52 inh = blocks human RAD52 DNA annealing | inhibition, % at 18.7 µM | recombinant RAD52 DNA annealing, FRET fluorescence | P43351 | 360,000 compounds, 0.46% hits;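 active = every replicate showing at least 50% inhibition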
RAD54 branch = blocks human RAD54 Holliday junction branch migration; Q92698; FAM/BHQ fluorescence; inhibition, % at 10.4 µM; 360,000 compounds, 0.14% hits; AID 602329;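 active = mean normalized replicate activity at least 40 and at least half of replicates scoring 40 or more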;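 also: inhibitors cause a drop in the FAM fluorescence signal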
Casp6 inh = caspase-6 (human) enzyme inhibition; purified caspase-6, Z-VEID-R110 cleavage fluorescence; inhibition, % at 12.5 µM; 350,000 compounds, 0.53% hits;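 active = mean inhibition across replicates at least about 35%, with every replicate also reaching that limit, limit read from the data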
Target sequence (P55212 24-179 limits assumed): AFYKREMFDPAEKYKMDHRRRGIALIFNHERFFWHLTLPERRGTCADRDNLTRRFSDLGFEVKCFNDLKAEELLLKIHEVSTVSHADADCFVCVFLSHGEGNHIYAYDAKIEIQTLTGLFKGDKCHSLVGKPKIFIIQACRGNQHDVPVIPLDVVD
Target sequence (P55212 194-293 limits assumed): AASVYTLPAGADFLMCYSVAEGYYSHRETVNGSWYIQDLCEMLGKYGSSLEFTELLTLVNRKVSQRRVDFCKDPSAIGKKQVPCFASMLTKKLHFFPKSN
Glyco luc inh = blocks N-linked glycosylation in D54 reporter cells; D54 ERlucT glycosylation luciferase reporter, 24 h; percent of 100 nM tunicamycin response; AID 588692; 360,000 compounds, 0.23% hits; reporter increase, % at 12.5 µM;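 active = mean luciferase reporter signal, scaled so untreated is 0 and the glycosylation-blocking control 100, at or above a set limit in every replicate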;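 also: luciferase carries N-glycosylation sites so blocking glycosylation raises the light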
Alpha artifact = counter-screen for NSD2 inhibitors: AlphaScreen artifacts; shares compounds with NSD2 inh; AlphaScreen artifact counterscreen, preloaded methylated H4 peptide; AC35, µM (highest dose often 10 µM); 1,500 compounds, 9.4% hits; AID 1053174; call rule not given here
Hits are given with their value; n = inactive; x = no result shown. Rows were chosen to be rich in hits. Some 1.2% of all compounds tested hit in one or more screens of this group.

SMILES	NSD2 inh	RAD52 inh	RAD54 branch	Casp6 inh	Glyco luc inh	Alpha artifact
CCNCCC(CCC(C)C)c1ccc2c(c1)OCO2 (stereo not given)	57	n	n	n	n	n
CC(=O)NN1C(=O)/C(=C/c2ccc(Br)o2)SC1=S	n	x	n	x	n	x
COc1ccccc1CNC(=O)C(NC(=O)Nc1ccccc1)C(C)C (stereo not given)	106	n	n	n	n	n
Nc1cc(=O)[nH]c(SCC(=O)Nc2ccc(Cl)c(Cl)c2)n1	116	x	n	x	n	n
Cc1ccc(O)c(CNc2cccc3cccnc23)c1	118	n	x	n	n	n
CCCCOC(=O)Cn1c(=O)n(CC(=O)OCCCC)c2ccccc21	n	x	n	x	n	x
Cc1nc(C)c(C(=O)Nc2ncc([N+](=O)[O-])s2)o1	50	n	n	n	n	n
Cc1noc(C)c1S(=O)(=O)Nc1ccc2c(c1)C(=O)N([C@@H](C)CO)C[C@@H](C)[C@H](CN(C)C)OCCCC[C@@H](C)O2	x	n	n	n	x	x
CC1=NN(c2ccccc2)C(=O)/C1=C/N(C)C	70.8	n	n	n	n	n
CC1Oc2ccc(C#N)cc2N(Cc2ccc(F)cc2)C1=O (stereo not given)	n	x	n	x	n	x
Cc1ccc(S(=O)(=O)/N=C2/NC(=O)/C(=C\c3ccco3)S2)cc1	n	x	n	x	n	x
O=C(Nc1ccon1)C12CC3CC(C1)CC(n1cnc([N+](=O)[O-])n1)(C3)C2	n	n	n	n	n	x
CC(=O)c1c(C)nc(-c2ccc(Cl)cc2)nc1N	x	n	x	n	n	x
COc1ccc(NC(=O)N(C)C[C@@H]2Oc3ccc(NC(=O)Nc4ccc(F)cc4)cc3CC(=O)N([C@H](C)CO)C[C@@H]2C)cc1	x	n	n	n	x	x
Cn1nc(-c2ccc(Cl)cc2)c2cc(C(=O)NCCCN3CCCC3)sc21	x	n	n	n	n	x
Cc1noc(C)c1S(=O)(=O)N(C)C[C@H]1OCCCC[C@H](C)Oc2ccc(NC(=O)NC3CCCCC3)cc2C(=O)N([C@H](C)CO)C[C@@H]1C	x	n	n	n	x	x
C/[N+]([O-])=C1\Cc2ccccc2C1=O	61	x	n	x	n	n
CC1Oc2ccc(C#N)cc2N(Cc2cccc(F)c2)C1=O (stereo not given)	55	n	n	n	n	n
CCc1ccc(-n2cccc2/C=C2/C(=N)N3C(=NC2=O)SN=C3S(C)(=O)=O)cc1	89	x	x	x	n	n
COc1cc([C@H]2c3[nH]c4ccccc4c3C[C@H]3C(=O)N4[C@@H](c5cc(OC)c(OC)c(OC)c5)c5[nH]c6ccccc6c5C[C@H]4C(=O)N23)cc(OC)c1OC	x	x	n	x	n	x
COCC(=O)N1C[C@H]2[C@@H](c3ccccc31)[C@H](CO)N2C(=O)C1CCOCC1	x	n	n	n	x	x
Cc1ccc(-c2cc(C(F)(F)F)n3nc(C(=O)N4CCN5CCCC5C4)cc3n2)cc1 (stereo not given)	75	n	n	n	n	n
Cc1cccc(C)c1NC(=S)N(CCCN1CCN(C)CC1)Cc1cccs1	74.7	n	x	x	n	n
COCC(=O)Nc1ccc2c(c1)[C@@H]1C[C@@H](CC(=O)NCC3CC3)O[C@H](CO)[C@@H]1O2	x	n	n	n	x	x
Cc1nnc(N/N=C/c2ccc(-c3ccccc3F)o2)n1N	85	n	x	n	n	n
SMILES	NSD2 inh	RAD52 inh	RAD54 branch	Casp6 inh	Glyco luc inh	Alpha artifact
COc1ccc(-c2c3c(nc4sc(C(=O)Nc5cc(C)on5)c(N)c24)CCC3)cc1	52	x	n	x	n	n
O=C(C[C@@H]1C[C@H]2c3cc(NC(=O)C4CCOCC4)ccc3O[C@H]2[C@H](CO)O1)NC1CCCCC1	x	n	n	n	x	x
CN1CCN(c2ccc(NC(=O)COc3ccc4ccccc4c3)cc2)CC1	125	n	n	n	n	n
CCN(CC)CCCNC(=O)c1cc2c(Cl)nc3ccccc3c2s1	80	x	x	x	n	n
COc1ccc(OC)c(/C=C2\SC(=S)N(NS(=O)(=O)c3ccc(C)cc3)C2=O)c1	52	n	x	n	n	n
COc1ccc(NC(=O)N2C[C@@H]3N[C@H](C2)C3c2ccc(-c3cncnc3)cc2)cc1 (stereo not given in full)	x	n	x	n	x	x
COCCCNC(=O)c1ccc2c3c(onc13)-c1ccccc1C2=O	53	x	n	x	n	n
CCOc1ccc(NCc2cccn2-c2nnc(N3CCC(C(=O)NCCCN4CCCCC4)CC3)s2)cc1	n	n	n	n	n	x
O=C(NC1CCCCCCC1)c1c(O)c2ccccc2[nH]c1=O	n	x	n	x	n	x
CCN(C(=O)/C=C/c1ccc2c(c1)OCO2)c1ccccc1	61.7	x	x	x	n	n
NS(=O)(=O)c1ccc(N/N=C/c2ccc(O)c(O)c2O)c([N+](=O)[O-])c1	73.1	n	n	68.2	n	n
O=C(CN1CCC(C(=O)c2ccc3c(c2)OCCO3)CC1)NCc1ccc(F)cc1	n	n	n	n	n	x
CCCCCCCNc1cccc(C)c1	n	n	x	n	n	x
Cc1c(C(=O)NC(C)C)oc2c1-c1[nH]ncc1CC2	54.7	x	n	x	n	n
CCN(CC)CCCN(C(=O)c1ccccc1C)c1nc(-c2ccc(OC)cc2)cs1	n	n	n	n	n	x
C[C@@H]1CN([C@@H](C)CO)C(=O)c2cc(C#CC(C)(C)O)cnc2O[C@H]1CN(C)Cc1cncnc1	x	n	n	n	x	x
CN1c2cccc3cccc(c23)N(C)C1(C)C	95	x	n	x	n	n
O=C(NC(=S)Nc1ccccc1N1CCCC1)c1ccco1	74	n	n	n	n	n
CCN(CC)CCNC(=O)c1ccc(CS(=O)(=O)c2ccccc2C)o1	51	n	n	n	n	n

Screening results: PubChem, Broad Institute
